Our source for the growth values is PubChem BioAssay (NCI).

Molecules are shown by their SMILES. This is part of a sample that, as a whole, favours compounds with a hit. Of some 83,000 tested, about 20% had one in any assay.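 Each cell line was grown in a 96-well plate and treated with one concentration of compound for 48 hours. Values below 10 were considered active.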 Values without a mark were called inactive. Active and inactive are the calls of the source.

Among the test systems are DU-145 prostate; K-562 leukemia; MALME-3M melanoma; MDA-MB-231 breast; RXF 393 renal; SF-268 CNS; SF-295 CNS; SF-539 CNS; UACC-257 melanoma; M14 melanoma; HCT-15 colon; HT29 colon; SNB-75 CNS; SNB-19 CNS; U251 CNS; PC-3 prostate; SK-MEL-5 melanoma; UACC-62 melanoma; LOX IMVI melanoma; SK-MEL-28 melanoma.
What all share (assay): NCI-60 one-dose screen, 48 h (100 = growth as untreated, 0 = no growth, -100 = all killed)
Common to all, as to details: 10 µM unless noted

For the molecule `CCN(C(=O)CN1C(=O)/C(=C/c2ccco2)SC1=S)C1CCS(=O)(=O)C1` (stereo not given), the growth is 101% with DU-145 prostate; 89.9% in the experiment on K-562 leukemia; 104% in the experiment with MALME-3M melanoma; 108% in the experiment on MDA-MB-231 breast; 109% with RXF 393 renal; 95.4% with SF-268 CNS. Further, the growth in the experiment on SF-295 CNS was 105%; with SF-539 CNS, 98%; in the experiment with UACC-257 melanoma it was 98.2%; in the experiment with M14 melanoma, 97.3%; in the experiment on HCT-15 colon, 88.8%; in the experiment on HT29 colon, 102%. Also, the growth was 75.3% in the experiment with SNB-75 CNS; 91.8% with SNB-19 CNS; 104% in the experiment with U251 CNS; 109% in the experiment with PC-3 prostate; 91.9% in the experiment with SK-MEL-5 melanoma; 92.6% with UACC-62 melanoma. Further, the growth is 90.6% in the experiment with LOX IMVI melanoma and 98% in the experiment on SK-MEL-28 melanoma.

Consider `COc1ccc2c(c1)C(Sc1ccc(Br)cc1)c1c(nc(N)c(C#N)c1N)O2` (stereo not given), for which the growth in the experiment with DU-145 prostate was 95.4%; in the experiment on K-562 leukemia, 69.1%; in the experiment with MALME-3M melanoma it was 85.2%; in the experiment on MDA-MB-231 breast, 79.2%; in the experiment on RXF 393 renal it was 67.6%; with SF-268 CNS it was 75.2%. Also, the growth is 81.1% with SF-295 CNS; 88.8% with SF-539 CNS; 103% in the experiment with UACC-257 melanoma; 85.6% in the experiment on M14 melanoma; 76.3% in the experiment with HCT-15 colon; 91.1% in the experiment with HT29 colon. Also, the growth in the experiment with SNB-75 CNS is 80.4%; in the experiment with SNB-19 CNS it was 80.6%; in the experiment with U251 CNS, 77.2%; in the experiment with PC-3 prostate it was 48.2%; with SK-MEL-5 melanoma, 85.6%; in the experiment on UACC-62 melanoma it was 76.4%. In addition, the growth with LOX IMVI melanoma is 16.7%; with SK-MEL-28 melanoma it was 104%.

`CCN1C(=O)N(CC)C2NNC(Sc3c(C(=O)O)c4ccccc4n(CC(C)C)c3=O)=NC21` (stereo not given): the growth in the experiment on DU-145 prostate is 20%; in the experiment on K-562 leukemia it was 5.86% (active); with MALME-3M melanoma, 48.1%; in the experiment with MDA-MB-231 breast it was 15.9%; with RXF 393 renal it was 81.8%; in the experiment with SF-268 CNS, 55.7%. Also, the growth was -14.8% (active) in the experiment on SF-295 CNS; -29% (active) in the experiment on SF-539 CNS; 50.3% with UACC-257 melanoma; 22.4% in the experiment on M14 melanoma; 7.04% (active) in the experiment with HCT-15 colon; -8.58% (active) with HT29 colon. Besides, the growth was 34.4% with SNB-75 CNS; 17% in the experiment on SNB-19 CNS; 10.7% with U251 CNS; 29.9% in the experiment with PC-3 prostate; 2.31% (active) in the experiment with SK-MEL-5 melanoma; 14.7% with UACC-62 melanoma. The values for the growth in the experiment with LOX IMVI melanoma and in the experiment on SK-MEL-28 melanoma were 16.5% and 54.4%, respectively.

`FC(F)(F)CN1CCN(CCn2c(C(F)(F)F)cc3c(Cl)ncnc32)CC1`: the growth is 30.9% in the experiment with DU-145 prostate; -20.3% (active) with K-562 leukemia; 77.3% in the experiment on MALME-3M melanoma; -35.6% (active) in the experiment with MDA-MB-231 breast; 59.7% in the experiment with RXF 393 renal; -18.5% (active) in the experiment with SF-268 CNS. Moreover, the growth with SF-295 CNS is 67.1%; in the experiment on SF-539 CNS, 66.6%; with UACC-257 melanoma, 45.7%; in the experiment on M14 melanoma, -66.7% (active); in the experiment on HCT-15 colon, -56.7% (active); in the experiment on HT29 colon it was 12.5%. Also, the growth in the experiment on SNB-75 CNS is -32.1% (active); in the experiment with SNB-19 CNS, -87.5% (active); with U251 CNS, -12.6% (active); in the experiment on PC-3 prostate, 18.2%; with SK-MEL-5 melanoma, 9.63% (active); in the experiment with UACC-62 melanoma it was 28.4%. In addition, the figures for the growth in the experiment on LOX IMVI melanoma and in the experiment with SK-MEL-28 melanoma were -96.7% (active) and 31.3%, respectively.

On to `COc1ccc(Nc2nnc(-c3c[nH]c4ccccc34)o2)cc1`, for which the growth in the experiment on DU-145 prostate was 95.8%; with K-562 leukemia, 68.1%; with MALME-3M melanoma it was 79.5%; in the experiment on MDA-MB-231 breast it was 64.7%; in the experiment on RXF 393 renal it was 104%; in the experiment with SF-268 CNS, 71.9%. Besides, the growth in the experiment on SF-295 CNS was 98%; with SF-539 CNS, 69.7%; in the experiment with UACC-257 melanoma it was 95.9%; with M14 melanoma, 97.7%; with HCT-15 colon it was 69%; with HT29 colon it was 106%. Further, the growth was 78.8% in the experiment with SNB-75 CNS; 95.2% in the experiment on SNB-19 CNS; 97.6% with U251 CNS; 78.6% with PC-3 prostate; 90.6% in the experiment with SK-MEL-5 melanoma; 82.2% with UACC-62 melanoma. Moreover, the growth in the experiment with LOX IMVI melanoma was 71.6%; with SK-MEL-28 melanoma, 107%.

Turning to `OC1CCC(Cn2c(C(F)(F)F)cc3c(Cl)ncnc32)CC1` (stereo not given), the growth with DU-145 prostate was 10.5%; in the experiment on K-562 leukemia, -3.95% (active); with MALME-3M melanoma, 79.3%; with MDA-MB-231 breast, 2.76% (active); with RXF 393 renal, 63.1%; with SF-268 CNS it was -36.4% (active). In addition, the growth in the experiment on SF-295 CNS is 75.6%; in the experiment on SF-539 CNS, 75.6%; in the experiment on UACC-257 melanoma it was 9.12% (active); with M14 melanoma, -44.1% (active); in the experiment with HCT-15 colon, -14.2% (active); in the experiment with HT29 colon, 49.9%. The growth in the experiment with SNB-75 CNS was -71.6% (active); in the experiment with SNB-19 CNS, -88.6% (active); with U251 CNS, 11.6%; in the experiment with PC-3 prostate, 23.5%; with SK-MEL-5 melanoma, -83.6% (active); with UACC-62 melanoma it was -53.5% (active). Further, the growth is -98.4% (active) with LOX IMVI melanoma and 20.2% in the experiment with SK-MEL-28 melanoma.

On to `Cc1nc(N)ncc1-c1ccc2ncnc(N3CCc4cc(F)c(Cl)cc43)c2c1`, for which the growth in the experiment on DU-145 prostate is 47.3%; in the experiment with K-562 leukemia, 61.7%; in the experiment on MALME-3M melanoma it was 91.9%; in the experiment with MDA-MB-231 breast, 35.3%; in the experiment with RXF 393 renal it was 14.6%; with SF-268 CNS, 45.9%. The growth in the experiment with SF-295 CNS was 84.9%; in the experiment on SF-539 CNS it was 67%; with UACC-257 melanoma it was 105%; in the experiment on M14 melanoma it was 102%; in the experiment with HCT-15 colon it was 55.5%; in the experiment on HT29 colon it was 67.2%. Also, the growth in the experiment with SNB-75 CNS was 15.7%; in the experiment with SNB-19 CNS it was 68.3%; with U251 CNS it was 67%; with PC-3 prostate, 54.4%; with SK-MEL-5 melanoma, 77.1%; in the experiment on UACC-62 melanoma, 71.8%. Also, the results for the growth in the experiment on LOX IMVI melanoma and with SK-MEL-28 melanoma were 60.9% and 107%, respectively.

For `COc1ccc2[nH]c(=O)c(CSc3ccccc3Nc3nccc(-c4ccc(Cl)cc4)n3)cc2c1`, the growth was 48.7% in the experiment with DU-145 prostate; 39.7% in the experiment on K-562 leukemia; 32.1% in the experiment on MALME-3M melanoma; 60.9% in the experiment on MDA-MB-231 breast; -4.36% (active) in the experiment with RXF 393 renal; 55.1% in the experiment with SF-268 CNS. Besides, the growth with SF-295 CNS was 32.8%; with SF-539 CNS, 21.7%; with UACC-257 melanoma, 73.4%; in the experiment with M14 melanoma, 68.5%; in the experiment with HCT-15 colon, 25.8%; in the experiment on HT29 colon, 17.3%. In addition, the growth was 23.6% in the experiment with SNB-75 CNS; 56.8% in the experiment on SNB-19 CNS; 37.8% in the experiment on U251 CNS; 38.5% in the experiment with PC-3 prostate; 25.4% in the experiment with SK-MEL-5 melanoma; 52.6% in the experiment with UACC-62 melanoma. The growth in the experiment on LOX IMVI melanoma is 19.4%; in the experiment on SK-MEL-28 melanoma it was 74.1%.
